Experimental findings from the supplement of paper PMC11001985 are described below.

The target in this experiment is TTYH3 (lysine site: K340) (UniProt Q9C0H2). In words: lysine labeling ratio R10:1 (500 µM / 50 µM probe), SILAC-ABPP in living cells; higher = lower intrinsic lysine reactivity toward the probe, active = 2 or less. As to conditions: HeLa; probe concentrations 500 vs 50 µM. As for the experimental part: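 Living HeLa cells (SILAC light/heavy) in PBS at room temperature were labeled with 50 µM versus 500 µM of the lysine-reactive, reductant-cleavable probe OPA-S-S-alkyne (SILAC labeling time not stated). Probe-modified peptides were CuAAC-biotinylated, captured on neutravidin and eluted with DTT/IAA, then quantified by LC-MS/MS. R = median peptide ratio per lysine (500/50 µM), combined over 3 forward and 3 reverse SILAC replicates. Ratios are capped at 20; R < 2 = hyper-reactive.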
TTYH3 (lysine site: K340), sequence (Q9C0H2 whole entry): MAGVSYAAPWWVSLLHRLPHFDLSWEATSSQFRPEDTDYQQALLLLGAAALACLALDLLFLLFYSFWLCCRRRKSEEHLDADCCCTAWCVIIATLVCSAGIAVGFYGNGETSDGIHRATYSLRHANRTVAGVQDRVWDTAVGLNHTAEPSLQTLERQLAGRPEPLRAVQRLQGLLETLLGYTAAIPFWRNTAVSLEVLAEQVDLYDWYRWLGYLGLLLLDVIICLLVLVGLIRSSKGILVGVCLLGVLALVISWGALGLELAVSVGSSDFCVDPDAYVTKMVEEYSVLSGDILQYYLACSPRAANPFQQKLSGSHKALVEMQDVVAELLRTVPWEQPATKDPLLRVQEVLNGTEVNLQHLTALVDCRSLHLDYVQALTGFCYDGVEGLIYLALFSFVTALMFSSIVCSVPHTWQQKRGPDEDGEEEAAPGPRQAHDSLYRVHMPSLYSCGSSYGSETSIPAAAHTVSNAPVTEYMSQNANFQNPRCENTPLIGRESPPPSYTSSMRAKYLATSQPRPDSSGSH
With `C#CCNC(=O)CCSSCCC(=O)NCCc1ccc(C=O)c(C=O)c1`, the “lysine labeling ratio R10:1” value was 2.27 (inactive).
